Assay outcomes deposited in PubChem BioAssay by National Center for Advancing Translational Sciences (NCATS).
ATXN viability – viability counter-screen for ATXN expression inhibitors; S2 cells (HEK-293 line with an ATXN2-luciferase reporter) viability, CellTiter-Fluor protease fluorescence, 24 h; AID 651635; 400,000 compounds, 0.49% hits; Potency, µM (highest dose often 56.7 µM), actives largely listed as cytotoxic; also: nearly all actives have a fitted effect of over 40% in size
Gal4-VP16 FLuc – counter-screen for ROR gamma inhibitors: Gal4-VP16 reporter; Drosophila S2 Gal4-VP16 UAS-luciferase, luminescence, 20 h; Potency, µM (top dose mostly 53.6 µM), usual class: inhibitors; 310,000 compounds, 3.5% hits; AID 2546;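 also: Gal4-VP16 expression switched on by copper sulfate through the metallothionein promoter; nearly all actives have a fitted effect of over 50% in size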
TGFb SMAD3 inh – blocks TGF-b signaling; HepG2 CAGA-GFP TGF-b/SMAD3 reporter, GFP fluorescence, 18 h; TGF-beta stimulated, 500 pg/mL final; Potency, µM (titrated, usually from 46.1 µM), usual class: inhibitors; 410,000 compounds, 1.2% hits; also: nearly all actives have a fitted effect of over 65% in size
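Inhibition of TGF-beta-driven CAGA-GFP reporter expression in HEPG2 cells is measured by cellular GFP fluorescence after 18 h stimulation with 500 pg/mL recombinant TGF-beta in 1% FBS medium at 37 degrees C.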
HepG2 tox – kills HepG2 cells in TGF-b inhibitor counter-screen. HepG2 CAGA-GFP viability, ATP luminescence, 18 h. Potency, µM (titrated, usually from 46.1 µM), hits mostly cytotoxic. 410,000 compounds, 0.76% hits. AID 588856
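HepG2 CAGA-GFP cells (1000/well, DMEM with 1% FBS) received compound, then TGF-beta at 500 pg/mL final, and were incubated 18 hours at 37 degrees C. Viability was read by CellTiter-Glo luminescence. Media-only wells were set as complete cell-killing and DMSO as no toxicity.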
ATXN2 expr inh – inhibitors of ATXN2 expression; HEK-293 ATXN2-luciferase reporter, luminescence, 24 h; Potency, µM (doses to about 57 µM), usual class: inhibitors; 360,000 compounds, 0.72% hits; AID 1745845; also: nearly all actives have a fitted effect of over 55% in size
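ATXN2-luciferase reporter cells (luciferase flanked by upstream and downstream ATXN2 gene portions) were treated 24 h at 37 °C with compounds at up to 57 uM. SteadyGlo luminescence gave expression; GF-AFC fluorescence gave viability.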
RORgamma inh – inhibitors of mouse ROR gamma transcriptional activity; P51450; Potency, µM (series often up to 53.6 µM), most hits filed as inhibitors; 310,000 compounds, 5.4% hits; Drosophila S2 Gal4-RORgamma UAS-luciferase reporter, 20 h; AID 2551; also: nearly all actives have a fitted effect of over 60% in size
Target sequence (P51450 whole entry, looked up, the tested form may be a part): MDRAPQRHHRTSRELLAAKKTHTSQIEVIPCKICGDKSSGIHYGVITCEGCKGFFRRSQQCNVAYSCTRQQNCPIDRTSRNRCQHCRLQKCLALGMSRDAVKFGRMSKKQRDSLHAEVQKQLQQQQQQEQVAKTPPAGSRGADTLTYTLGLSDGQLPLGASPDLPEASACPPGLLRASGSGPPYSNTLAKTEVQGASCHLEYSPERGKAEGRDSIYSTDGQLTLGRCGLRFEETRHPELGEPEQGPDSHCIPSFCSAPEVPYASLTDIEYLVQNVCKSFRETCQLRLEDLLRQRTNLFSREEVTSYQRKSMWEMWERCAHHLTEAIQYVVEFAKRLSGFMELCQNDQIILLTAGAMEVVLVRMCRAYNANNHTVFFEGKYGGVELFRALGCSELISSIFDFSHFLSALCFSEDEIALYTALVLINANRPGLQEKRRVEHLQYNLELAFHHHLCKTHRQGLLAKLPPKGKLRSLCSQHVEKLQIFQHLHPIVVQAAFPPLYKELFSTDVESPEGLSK
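Drosophila S2 cells stably expressing Gal4-DBD/mouse RORγ fusion under metallothionein promoter plus UAS-luciferase; compound 1 h, then 700 uM CuSO4 induction for 20 h at ambient temperature; inhibition read as reduced luminescence.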
Of the large screens only hits and unclear results are named; the others gave an inactive call. Compounds with a hit are over-represented: about 6.1% of the library has one in this group of screens. Calls follow the shape of the dose curve; as a rule, active = well fitted curve in the direction sought with a large enough effect; inconclusive = small, poorly fitted or top-dose-only effect, or another doubt; inactive = no such curve, though single readings can be large; an effect the other way counts as inactive or inconclusive.

COc1ccc(-n2nc(C(=O)Nc3cc(C)ccn3)c3c4ccccc4n(C)c3c2=O)cc1	none (no result: Gal4-VP16 FLuc, RORgamma inh)
N#C/C(=C(/O)c1ccc(Cl)c([N+](=O)[O-])c1)c1nc2ccccc2[nH]1	Gal4-VP16 FLuc inconclusive, RORgamma inh 12.6µM
COc1ccccc1CCNC(=O)CCc1c(C)c2cc3c(C)coc3cc2oc1=O	ATXN viability inconclusive (no result: Gal4-VP16 FLuc, RORgamma inh)
CC(C)(C)[C@H](NC(=O)c1ccc(N)c(Cl)c1)C(=O)N1CCC[C@@H]1C(=O)N[C@H](C#N)CC(=O)O	none (no result: ATXN viability, Gal4-VP16 FLuc, TGFb SMAD3 inh, HepG2 tox, RORgamma inh)
COc1ccc(CCNC(=O)c2cnc3sc(N4CCOCC4)nn3c2=O)cc1OC	none (no result: Gal4-VP16 FLuc, RORgamma inh)
CCCCNc1c(-c2ccc(OC)c(SC3CCCCC3)c2)nc2ccc(C)cn12	ATXN viability 10µM, TGFb SMAD3 inh 18µM, HepG2 tox 13µM, ATXN2 expr inh 25µM (no result: Gal4-VP16 FLuc, RORgamma inh)
CN(C(=O)Nc1ccccc1)C1CCS(=O)(=O)C1 (configuration not stated)	ATXN viability inconclusive
O=C1c2ccccc2C(=Cc2cccnc2)c2ccccc21	ATXN viability inconclusive (no result: Gal4-VP16 FLuc, ATXN2 expr inh, RORgamma inh)
Cc1ccc(C(=O)NC(=S)N2CCCC2)cc1	Gal4-VP16 FLuc 5µM, RORgamma inh 0.89µM
COc1ccc(OC2CCN(S(=O)(=O)c3ccc(OC)c(OC)c3)CC2)cc1	HepG2 tox 11.2µM, ATXN2 expr inh inconclusive
CC(C)c1ccc(NS(=O)(=O)c2ccc3[nH]cc(C(=O)N4CCCC4)c(=O)c3c2)cc1	none (no result: Gal4-VP16 FLuc, RORgamma inh)
CN(c1ccccc1)c1ncnc2c1cnn2C	none (no result: ATXN viability, Gal4-VP16 FLuc, ATXN2 expr inh, RORgamma inh)
Cc1ccc(C)c(S(=O)(=O)NCc2ccncc2)c1	ATXN viability inconclusive, Gal4-VP16 FLuc inconclusive, RORgamma inh inconclusive
Cc1ccc2c(=O)cc(C(=O)Nc3c(C(=O)c4ccccc4)oc4ccccc34)oc2c1	none (no result: Gal4-VP16 FLuc, RORgamma inh)
O=C(NNC(=S)NC(=O)C12CC3CC(CC(C3)C1)C2)c1ccncc1	RORgamma inh inconclusive
c1ccc(-n2nnc3c(N4CCOCC4)ncnc32)cc1	Gal4-VP16 FLuc inconclusive, ATXN2 expr inh inconclusive, RORgamma inh 8.9µM
O=C(CC12CC3CC(CC(C3)C1)C2)NC(=S)N1CCCCC1	Gal4-VP16 FLuc 3.5µM, RORgamma inh 4.5µM
CSCC[C@H](NC(=O)[C@H](CC(C)C)NC(=O)CNC(=O)[C@H](Cc1ccccc1)N(C)C(=O)[C@H](Cc1ccccc1)NC(=O)[C@H](CC(=O)O)NC(=O)[C@@H](N)CC(=O)O)C(N)=O	none (no result: ATXN viability, TGFb SMAD3 inh, HepG2 tox, ATXN2 expr inh)
Cn1c(NN)nc2ccccc2c1=O	RORgamma inh inconclusive
Cc1ccc(NC(=O)CSc2nnc(-c3ccccc3C)o2)cc1C	Gal4-VP16 FLuc inconclusive, RORgamma inh 14µM
Cc1cc(C(=O)N/N=C/c2cc(Br)cc([N+](=O)[O-])c2O)c2ccccc2n1	Gal4-VP16 FLuc 3.2µM, ATXN2 expr inh inconclusive, RORgamma inh 2µM
O=C(O)c1cc2c(ccc3ccccc32)oc1=O	none (no result: ATXN viability, TGFb SMAD3 inh, HepG2 tox, ATXN2 expr inh)
CCCCOc1ncnc2c1[nH]c1ccc(C)cc12	Gal4-VP16 FLuc 10µM
CCc1ccc(C2=C(C)C(N3CCC(C(=O)NCc4ccc(C)o4)CC3)=NS2(=O)=O)cc1	ATXN viability inconclusive (no result: Gal4-VP16 FLuc, RORgamma inh)
Cc1c(C(=O)N2CCN(Cc3ccc4c(c3)OCO4)CC2)sc2ncnc(N3CCN(c4ccccc4)CC3)c12	Gal4-VP16 FLuc inconclusive, TGFb SMAD3 inh inconclusive (no result: ATXN2 expr inh)
Cc1cc(C)cc(OCc2cc(=O)n3c4c(sc3n2)CCCC4)c1	none (no result: Gal4-VP16 FLuc, RORgamma inh)
